In the library only some 2.3% were active in any assay of this set; here they are far more common.
MEKK2mut PB1 HTS – signal of MEK5 binding to mutant human MEKK2 PB1 domain; bead flow cytometry, Alexa488-MEK5 binding to MEKK2 mutant; percent response, % at 10 µM; 290,000 compounds, 0.35% hits; AID 1530; in the data active means percent response above about 24%, passing the limit was not always enough
MEKK3 PB1 HTS – MEKK3-MEK5 PB1 interaction, increase or decrease; Q99759; bead-based flow cytometry, Alexa488-MEK5 binding to MEKK3; actives lie on both sides; 0 = blocked by unlabeled MEK5, 100 = vehicle; binding response (% of control), % at 10 µM; 290,000 compounds, 1.4% hits; AID 1529;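 active means binding response more than 3 SD above or below the average of its plate-row segment, actives on both sides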;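 further: Alexa488 bead fluorescence after subtracting the streptavidin-only scavenger bead signal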
MEKK2 WT-MEK5 – raises or lowers MEK5 binding to wildtype human MEKK2 PB1 domain; Q9Y2U5; bead flow cytometry, Alexa488-MEK5 binding to MEKK2 WT; actives lie on both sides; binding response (% of control), % at 10 µM; 290,000 compounds, 1.1% hits; AID 1531; in the data active means binding response below about 67% or above about 130%
UBC13 inh – inhibitors of human UBC13 polyubiquitin chain formation. TR-FRET. inhibition, % at 20 µM. 330,000 compounds, 0.47% hits; in the data active means inhibition above about 45%, passing the limit was not always enough
Target sequence (P61088 whole entry, looked up): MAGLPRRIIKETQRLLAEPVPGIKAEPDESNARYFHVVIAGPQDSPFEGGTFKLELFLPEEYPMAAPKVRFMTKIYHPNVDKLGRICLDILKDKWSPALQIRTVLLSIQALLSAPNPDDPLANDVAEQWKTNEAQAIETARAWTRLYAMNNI
MEKK2wt confirm – raises or lowers MEK5 binding to wildtype human MEKK2, retest | bead flow cytometry, Alexa488-MEK5 binding to MEKK2 WT; actives lie on both sides | 5,900 compounds, 2.4% hits | shares compounds with MEKK3 PB1 HTS | binding response (% of control), % at 10 µM; in the data active means binding response below about 16% or above about 210%; inactive means in between
MEKK2mut-MEK5 – signal of MEK5 binding to mutant human MEKK2, retest; percent response, % at 10 µM; bead flow cytometry, Alexa488-MEK5 binding to MEKK2 mutant; shares compounds with MEKK3 PB1 HTS; AID 1893; 5,900 compounds, 2% hits; in the data active means percent response mostly above about 71%, no sharp cut-off; inactive means mostly below about 38%;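 further: higher means compound restores mutant binding toward wildtype level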
MEKK3-MEK5 inh – MEKK3-MEK5 PB1 inhibition, single concentration confirmation; shares compounds with MEKK3 PB1 HTS; bead flow cytometry, Alexa488-MEK5 binding to MEKK3; hits give low values; binding response (% of control), % at 10 µM; 5,900 compounds, 1.8% hits; AID 1894;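 active means binding response below 72% of control, or above a set upper limit, though filed actives all read lower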
Large screens that a line does not name were inactive (follow-up assays come after a bar, where shown); [ ] = remark or other dose.

O=[N+]([O-])c1cccc(-c2nn(-c3ccccc3)cc2CO)c1	none
CCCn1c(SCC(=O)N2c3ccccc3Sc3ccccc32)nc2ccccc21	MEKK3 PB1 HTS 150.0 | MEKK2wt confirm inactive | MEKK2mut-MEK5 inactive | MEKK3-MEK5 inh inactive
CCCCNC(=O)COC(=O)CCC(=O)c1ccc(F)cc1	none
CCC(=O)N(C)CCc1cc2c(c(OC)c1/C=N/Nc1ccc(C(=O)O)cc1)OCO2	MEKK3 PB1 HTS 132.0 | MEKK2wt confirm inactive | MEKK2mut-MEK5 inactive | MEKK3-MEK5 inh inactive
CC(Cc1c[nH]c2ccccc12)NC(N)=O (configuration not stated)	MEKK3 PB1 HTS 129.0 | MEKK2wt confirm inactive | MEKK2mut-MEK5 inactive | MEKK3-MEK5 inh inactive
COc1cc2[nH]c(=O)n(CCC(=O)N3CCc4ccccc4C3)c(=O)c2cc1OC	MEKK3 PB1 HTS 122 | MEKK2wt confirm inactive | MEKK2mut-MEK5 inactive | MEKK3-MEK5 inh inactive
COc1cccc(/C(C)=N/NC(=O)c2cc(-c3cccnc3)nc3ccccc23)c1	MEKK3 PB1 HTS 129 | MEKK2wt confirm inactive | MEKK2mut-MEK5 inactive | MEKK3-MEK5 inh inactive
Cc1cc(-c2csc(N)n2)c(C)n1CCc1ccccc1	MEKK2 WT-MEK5 56.0[inhibitor] | MEKK2wt confirm inactive | MEKK2mut-MEK5 inactive | MEKK3-MEK5 inh inactive
CCOC(=O)CCCNC(=O)COC(=O)CCC(=O)c1ccc(F)cc1	MEKK3 PB1 HTS 2.0[inhibitor], MEKK2 WT-MEK5 2.0[inhibitor] | MEKK2wt confirm inactive | MEKK2mut-MEK5 inactive | MEKK3-MEK5 inh inactive
COC(=O)c1ccccc1NC(=O)c1cccnc1	none
O=c1c2cc(N3CCOCC3)ccc2[nH]c(=S)n1Cc1ccccn1	none
COc1ccc(-c2nc(-c3cccc(C)c3)nc(N3CCN(C)CC3)c2C#N)cc1	MEKK2mut PB1 HTS 32 | MEKK2wt confirm inactive | MEKK2mut-MEK5 inactive | MEKK3-MEK5 inh inactive
Cc1cccc(OCCCC(=O)NCCc2ccccc2)c1	MEKK3 PB1 HTS 137 | MEKK2wt confirm inactive | MEKK2mut-MEK5 inactive | MEKK3-MEK5 inh inactive
O=C(CCC(=O)c1ccccc1)NCc1ccccc1	none
O=C(O)c1cccc(S(=O)(=O)N(Cc2ccccc2)c2cccc(C(F)(F)F)c2)c1	none
COc1ccc(NC(=O)CS(=O)CC(=O)Nc2ccc(OC)c(OC)c2)cc1 (configuration not stated)	none
CC(C)Nc1nc(NC(C)C)nc(Oc2ccc(/C=N/O)cc2)n1	MEKK3 PB1 HTS 124 | MEKK2wt confirm inactive | MEKK2mut-MEK5 inactive | MEKK3-MEK5 inh inactive
CC1S/C(=C(\C#N)C(=O)NCc2ccco2)N(Cc2ccco2)C1=O (configuration not stated)	MEKK3 PB1 HTS 49.0[inhibitor], MEKK2 WT-MEK5 38.0[inhibitor] | MEKK2wt confirm inactive | MEKK2mut-MEK5 inactive | MEKK3-MEK5 inh inactive
COc1ccc(S(=O)(=O)N[C@@H](CC(C)C)C(=O)O)cc1	MEKK3 PB1 HTS 80.0[inhibitor] | MEKK2wt confirm inactive | MEKK2mut-MEK5 inactive | MEKK3-MEK5 inh inactive
CN(N)C(=S)NCc1ccccc1	MEKK3 PB1 HTS 123.0 | MEKK2wt confirm inactive | MEKK2mut-MEK5 inactive | MEKK3-MEK5 inh inactive
COc1cc(N2CCCC2)c(OC)cc1/C=C(/C#N)c1ccc(Br)cc1	MEKK2mut PB1 HTS 189.0 | MEKK2wt confirm inactive | MEKK2mut-MEK5 inactive | MEKK3-MEK5 inh inactive
N#Cc1ccc(/C=N/NC(=O)c2cc(-c3cccs3)nc3ccccc23)cc1	none
CCOC(=O)N1CCN(c2c(N3CCN(c4cccc(C)c4C)CC3)c(=O)c2=O)CC1	none (no result: UBC13 inh)
N#CCC(=O)Nc1ccc(C(=O)OCC(=O)Nc2ccc3ccccc3c2)cc1	none (no result: MEKK2mut PB1 HTS, MEKK3 PB1 HTS, MEKK2 WT-MEK5)
CCOC(=O)C1CCN(C(=O)C(=O)Nc2ccc3nc4n(c(=O)c3c2)CCCCC4)CC1	none
CCc1ccc(OCC(=O)N/N=C(\C)c2ccc3c(c2)OCCO3)cc1	MEKK3 PB1 HTS 131 | MEKK2wt confirm inactive | MEKK2mut-MEK5 inactive | MEKK3-MEK5 inh inactive
CCOC(=O)c1ccc(NC(=O)Cn2nnc(-c3ccc(F)cc3)n2)cc1	none
O=C(NC1CCN(Cc2ccccc2)CC1)c1ccc(Cl)cc1Cl	none
O=C(O)CNC(=S)NCc1ccccc1	none

Bioassay records deposited in PubChem BioAssay by several laboratories.
